# Compounds with a hit are over-represented: about 2.2% of the library has one in this group of screens.
# LMP1 NFkB inh = EBV LMP1-driven NF-kappaB luciferase reporter inhibitors, primary screen, cell-based, luminescence, single point | LMP1-induced NF-kappaB luciferase reporter cells | inhibition, % at 12.5 µM | 350,000 compounds, 0.69% hits | AID 504558, 2011; in the data active means inhibition above about 41%
# EWS-Fli inh = EWS/Fli-driven NR0B1 reporter inhibitors, primary screen, A673 cells, NR0B1 luciferase, luminescence, MLPCN library. viability-normalised. 350,000 compounds, 0.67% hits. inhibition, % at 12.6 µM;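 active means mean inhibition of at least 50% after viability correction, with every replicate also passing that limit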;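 further: firefly luciferase signal divided by Alamar Blue viability fluorescence both relative to DMSO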
# TRPM1 prom inh = inhibitors of MITF-dependent TRPM1 promoter reporter, primary screen, cell-based, SK-MEL-5, single point, luciferase. SK-MEL-5 TRPM1 promoter luciferase, 24 h. inhibition, % at 12.5 µM. 330,000 compounds, 0.83% hits;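 active means mean inhibition across replicates of 60% or more, whatever share of single replicates reaches that level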
# PAX8 reporter = inhibitors of PAX8-driven TPO luciferase reporter, primary screen, RMG-I cells, single concentration | SteadyGlo, 24 h | inhibition, % at 12.6 µM | 360,000 compounds, 1.2% hits | AID 652154, 2013;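 active means mean replicate inhibition at least 60% with every replicate also reaching 60%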;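 further: luciferase light reporting Pax8 driven TPO promoter activity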
# LGR2 antag = inhibitors of bursicon-induced LGR2 CRE-luciferase signal, primary screen, cell-based, HEK293, CRE-luciferase reporter, bursicon stimulation | AID 720647, 2013 | 380,000 compounds, 0.35% hits | inhibition, % at 9.99 µM | bursicon-stimulated, 4 h | Drosophila bursicon receptor LGR2 (rickets);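 active means drop in luminescence signal, shown as inhibition above about 50% in the replicate tests, limit read from the data, passing the limit was not always enough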;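 further: agonist challenge used bursicon conditioned medium at about half maximal strength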
# PGC1a acetyl inh = inhibitors of PGC1a acetylation signal, primary screen, cell-based, U2OS, AlphaScreen, inhibitor mode. AlphaScreen anti-acetyl-lysine; with virally co-expressed GCN5 acetyltransferase. inhibition, % at 15.6 µM. 350,000 compounds, 0.17% hits;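 active means every replicate shows inhibition of at least 40%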
# A number is an active result; . = inactive; ? = inconclusive; / = no result given.
SMILES,LMP1 NFkB inh,EWS-Fli inh,TRPM1 prom inh,PAX8 reporter,LGR2 antag,PGC1a acetyl inh
C[C@H](CO)N1C[C@H](C)[C@H](CN(C)S(=O)(=O)c2ccc(-c3ccccc3)cc2)OCc2cn(nn2)CCCC1=O,/,.,/,.,.,.
COc1ccc(-c2nc(-c3ccccn3)no2)cc1,81,86,87,104,100,/
CCC(=O)N(C)C[C@H]1Oc2ncc(C#CCC(C)C)cc2C(=O)N([C@@H](C)CO)C[C@@H]1C,/,.,/,/,.,.
Cc1ccc(S(=O)(=O)Nc2ccc3c(c2)C(=O)N([C@H](C)CO)C[C@@H](C)[C@@H](CN(C)Cc2ccc4c(c2)OCO4)OCCCC[C@@H](C)O3)cc1,/,.,/,97,.,/
COc1ccccc1NC(=O)C(=O)N/N=C(\C)CC(=O)Nc1ccccc1C(F)(F)F,47.0,.,.,.,.,/
O=C(NC1CC2CCCC(C1)N2Cc1ccccc1)C1CCCCC1 (configuration not stated),.,.,.,.,.,/
C[C@H](CO)N1C[C@H](C)[C@H](CN(C)Cc2ccncc2)OCCCC[C@H](C)Oc2ccc(N(C)C)cc2C1=O,/,.,/,.,.,.
CCOC(=O)C1=CN(Cc2cccc(F)c2)S(=O)(=O)N(CC)C1c1ccccc1 (configuration not stated),.,.,.,86,.,.
CCSc1nnc(NC(=O)CSC2=NCCS2)s1,.,.,.,.,.,94.3
COc1cccc(CNC(=O)C[C@@H]2C=C[C@H](NC(=O)C3CCC3)[C@H](CO)O2)c1,/,.,/,.,.,.
Cc1cc(C)n(CCCN2CCC(C(=O)Nc3cccc(-c4cccc(F)c4)c3)CC2)n1,.,.,62,.,.,/
CC1CCN(CC2C(=O)O[C@@H]3C[C@@]4(C)CCC[C@H](C)C4=C[C@H]23)CC(C)(C)C1 (some centres not stated),.,.,74.2,?,.,.
CCN(CC)CCNC(=O)c1ccc(NC(=O)c2cccc(S(=O)(=O)N(C)C3CCCCC3)c2)cc1,.,.,73.2,.,/,/
Cc1noc(C)c1NC(=O)Nc1ccc2c(c1)CC(=O)N([C@@H](C)CO)C[C@H](C)[C@@H](CN(C)S(=O)(=O)c1cccs1)O2,/,.,/,.,.,.
COc1ccc(NC(=O)C[C@H]2C(=O)N(c3ccc(OC)cc3)C[C@@H]2C)cc1,.,.,/,101,.,.
COc1ccc(N=Nc2ccc(N)nc2N)cc1,.,.,.,.,.,/
C#CCN(C[C@@H]1[C@@H](OC(=O)Nc2cccs2)[C@@H](OC(=O)Nc2cccs2)C[C@H](C(=O)OC)[C@@H]1C(=O)OC)S(=O)(=O)c1ccc(C)cc1,/,.,/,.,.,/
CCc1nnc(N/N=C/c2ccccc2Cl)n1N,.,/,.,/,/,72
CCN1CCN(CCCNC(=O)c2ccc3c(Cl)c4c(nc3c2)CCCC4)CC1,.,.,92,.,.,/
CCC(=O)N1[C@H](C(=O)N2CCCCC2)[C@@H](CO)[C@@H]2Cn3c(ccc(-c4ccccc4)c3=O)[C@@H]21,/,.,/,.,.,/
C=C1CC(COc2ccc3c(C)c(Cl)c(=O)oc3c2)(c2ccccc2)OC1=O (configuration not stated),.,?,101,100,49,.
O=C(Nc1ccc(Oc2c(F)c(F)c(F)c(F)c2F)cc1)OC1CCN2Cc3ccccc3N=C12 (configuration not stated),.,/,62,/,/,.
CCS(=O)(=O)Nc1ccc2c(c1)C(=O)N(C)C[C@H](OC)[C@H](C)CN(C(=O)COC)[C@H](C)CO2,/,.,/,.,.,.
C/C=C/c1ccc2c(c1)O[C@H](CN(C)C(=O)Cc1cccnc1)[C@H](C)CN([C@@H](C)CO)S2(=O)=O,/,.,/,.,.,.
CN(C)CCCNC(=O)C[C@@H]1CC[C@H](NS(=O)(=O)c2ccc(F)cc2)[C@H](CO)O1,/,.,/,.,.,.
Cc1ccc(C(=O)c2coc3c2C(=O)C(=O)c2ccccc2-3)cc1,.,/,.,/,/,.
Cc1ccc(S(=O)(=O)N(C)C[C@@H]2OCCCC[C@H](C)Oc3ccc(NS(=O)(=O)c4ccccc4)cc3C(=O)N([C@H](C)CO)C[C@@H]2C)cc1,/,.,/,64,.,.
O=C(CCCOc1ccccc1)N1CCN(c2ccccc2)CC1,86,/,.,/,.,.
CC(C)NC(=O)Nc1ccc2c(c1)C(=O)N([C@H](C)CO)C[C@@H](C)[C@H](CN(C)C(=O)Nc1ccc3c(c1)OCO3)OCCCC[C@@H](C)O2,/,.,/,.,.,.
Cc1ccc(CCNC(=O)Cc2ccc(NC3=NC4CS(=O)(=O)CC4S3)cc2)cc1 (configuration not stated),84.5,.,.,.,.,.
